In PubChem BioAssay (NCATS) one finds outcome data, which are given here for 40 molecules.

Activity calls are given as the source filed them. Calls come from the whole dose curve; as a rule, active = well fitted inhibition curve with a large enough effect; inconclusive = small, poorly fitted or top-dose-only effect; inactive = flat fitted curve, though single readings scatter.

Chain of Phosphoglycerate kinase, glycosomal (Trypanosoma brucei brucei) (P07378 whole entry, looked up): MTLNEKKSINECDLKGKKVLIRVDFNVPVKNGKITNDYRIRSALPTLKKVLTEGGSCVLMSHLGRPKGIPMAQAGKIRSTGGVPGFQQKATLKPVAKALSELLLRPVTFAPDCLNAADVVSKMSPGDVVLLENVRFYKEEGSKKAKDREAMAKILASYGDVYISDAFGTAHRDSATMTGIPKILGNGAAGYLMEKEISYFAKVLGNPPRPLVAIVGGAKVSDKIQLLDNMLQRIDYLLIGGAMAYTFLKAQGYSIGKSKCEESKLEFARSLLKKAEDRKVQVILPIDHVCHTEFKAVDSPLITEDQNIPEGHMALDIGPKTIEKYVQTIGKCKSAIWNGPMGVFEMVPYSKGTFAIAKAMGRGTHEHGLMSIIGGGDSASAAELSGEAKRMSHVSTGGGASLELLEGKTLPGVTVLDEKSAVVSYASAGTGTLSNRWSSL

In this assay the target is Phosphoglycerate kinase, glycosomal (Trypanosoma brucei brucei) (UniProt P07378). Nature of the assay: qHTS Validation Assay to Find Inhibitors of Phosphoglycerate Kinase (AID 504547). As to conditions: enzymatic PGK inhibition, coupled luminescence read-out; series mostly up to 57.5 µM. The source says:
NIH Molecular Libraries Probe Production Network [MLPCN]
NIH Chemical Genomics Center [NCGC]
PI Name: Malcolm Walkinshaw, University of Edinburgh
Several species of the Trypanosomatidae family of parasitic protozoans cause a spectrum of diseases
throughout the tropical and subtropical world. Sleeping sickness, caused by two subspecies of Trypanosoma brucei, is endemic to areas of sub-Saharan Africa, while Chagas disease, a manifestation of Trypanosoma cruzi infection, is prevalent throughout Central and South America. In addition, many species of Leishmania are responsible for a range of cutaneous and visceral diseases, causing ulcers, destructive lesions and kalaazar, a lethal infection of the viscera. Collectively, these organisms infect 30 million people worldwide (~500 million live in endemic areas), and account for ~130,000 deaths annually. Given their debilitating and prevalent nature, trypanosomatid parasites impose a heavy medical, economic and social burden on entire populations, primarily in the developing world. The problem is further exacerbated by the fact that existing treatments have progressed little in the past 50 years, and current drugs show high toxicity and poor efficacy.
Blood-stream stages of T. brucei are entirely dependent on glycolysis as a source of ATP, and the tricarboxylic acid cycle and oxidative phosphorylation are both repressed. Glycolysis in axenically cultured T. cruzi, representing the intracellular pathogenic stage, is also essential for these parasites. […] Previous studies have shown that the glycolytic enzyme, phosphoglycerate kinase (PGK), is a viable target for drugs to kill these parasites.
NCGC Assay Protocol Summary:
Briefly, 3ul of substrate/PGK buffer (columns 1,2,5-48) are dispensed into Greiner white solid bottom 1536-well assay plates; columns 3-4 receive only TEA buffer as 0x PGK controls. Compounds are then transferred via Kalypsys pin tool equipped with 1536-pin array (10nl slotted pins, V&P Scientific, San Diego, CA). Following addition of compound, 1ul of GAPDH (100nM final concentration, all columns) is added to initiate the reaction (this upstream coupling enzyme is necessary for in-well production of PGK substrate, 1,3-bisphosphoglycerate (1,3-BPG), which is unstable and not commercially available). The plates are then incubated at room temperature for 60 minutes. Kinase-Glo Plus reagent is added (2ul) and plates incubated for 10 minutes, before being transferred to a ViewLux high-throughput CCD imager (PerkinElmer) wherein single end-point measurements of luminescence are acquired using a clear filter. All reagents are diluted in an assay buffer consisting of 100mM TEA (pH 7.6), 5mM MgCl2 and 0.01% Tween-20.
Background: Quantitative high-throughput screening tests each substance at several concentrations.
As for `C[N+](C)(C)CCCCCCCCCC[N+](C)(C)C`, the outcome was inactive. Consider `Cc1ccc(S(=O)(=O)NC(=O)NN2CCCCCC2)cc1`, for which the result was inactive. Under `CC(C(=O)O)c1ccc(CC2CCCC2=O)cc1` (stereo not given) stands “inactive”. For `CCN(CC)CCOCCOC(=O)C1(c2ccccc2)CCCC1`, the result was inactive.

On to `OC(CCN1CCCCC1)(c1ccccc1)C1CCCCC1` (stereo not given), for which the result was inactive.

As to `O=C1CC2(CCCC2)CC(=O)N1CCCCN1CCN(c2ncccn2)CC1`, the result was inactive. For `CCCCNC(=O)NS(=O)(=O)c1ccc(C)cc1`, the result was inactive. Then `CC[N+](C)(C)c1cccc(O)c1`, with “inactive”; and `CC(C)[N+](C)(CCOC(=O)C1c2ccccc2Oc2ccccc21)C(C)C`, with “inactive”; and `Cc1ccc(/C(=C\CN2CCCC2)c2ccccn2)cc1`, with “inactive”. Then `CCN(CC)CCNC(=O)c1cc(S(C)(=O)=O)ccc1OC`, with “inactive”. Then `CC(=O)OCC1=C(C(=O)O)N2C(=O)[C@@H](NC(=O)Cc3cccs3)[C@H]2SC1`, with “inactive”; and `COc1cc(Cc2cnc(N)nc2N)cc(OC)c1OC`, with “inactive”.

For `CC1=C(C)C(=O)C(CCCCC#CCCCC#CCO)=C(C)C1=O`, the outcome was inactive.

On to `CN1C[C@H](C(=O)N[C@]2(C)O[C@@]3(O)[C@@H]4CCCN4C(=O)[C@H](Cc4ccccc4)N3C2=O)C[C@@H]2c3cccc4[nH]cc(c34)C[C@H]21`, for which the result was inactive.

Consider `CCNC(=O)N1CCN(CCCC(c2ccc(F)cc2)c2ccc(F)cc2)CC1`, for which the outcome was inactive.

Consider `NC(=O)N1c2ccccc2C=Cc2ccccc21`, for which the outcome was inactive.

On to `Nc1nc(N)c2nc(-c3ccccc3)c(N)nc2n1`, for which the result was inactive. Then `CCCN(CCC)C(=O)C(CCC(=O)O)NC(=O)c1ccccc1` (stereo not given), with “inactive”; and `CC(C)(Oc1ccc(CCNC(=O)c2ccc(Cl)cc2)cc1)C(=O)O`, with “inactive”; and `CN(C)[C@@H]1C(=O)C(C(N)=O)=C(O)[C@@]2(O)C(=O)C3=C(O)c4c(O)ccc(Cl)c4[C@@H](O)[C@H]3C[C@@H]12`, with “inactive”. Then `C[N+](C)(C)CCOC(N)=O`, with “inactive”. Under `CCC(=O)c1ccc2c(c1)N(CCCN(C)C)c1ccccc1S2` stands “inactive”; under `CN(C)CC[C@@H](c1ccc(Br)cc1)c1ccccn1`, “inactive”. Regarding `CC(=O)Oc1cc(C(C)C)c(OCCN(C)C)cc1C`, the outcome was inactive. Turning to `O=C(O)CCCCCCCC(=O)O`, the result was inactive. Then `N[C@@H](COP(=O)(O)O)C(=O)O`, with “inactive”; and `O=C1NCN(c2ccccc2)C12CCN(CCCC(c1ccc(F)cc1)c1ccc(F)cc1)CC2`, with “inactive”. Turning to `Cc1cc(C)c(/C=C2\C(=O)Nc3ccccc32)[nH]1`, the result was inactive. With `O=c1[nH]c(=O)n([C@H]2C[C@H](O)[C@@H](CO)O2)cc1Br`, the result was inactive. For `CO[C@@]1(NC(=O)CSCC#N)C(=O)N2C(C(=O)O)=C(CSc3nnnn3C)CS[C@@H]21`, the outcome was inactive.

With `CN=C(NC#N)NCCSCc1nc[nH]c1C`, the outcome was inactive. Under `COc1ccc2c(c1OC)C(=O)O[C@@H]2[C@H]1c2c(cc3c(c2OC)OCO3)CCN1C` stands “inactive”.

`C[C@@H](O)[C@H]1C(=O)N2C(C(=O)O)=C(SCCN=CN)C[C@H]12`: the outcome was inactive. Under `Cc1nc2c([nH]1)c(=O)n(C)c(=O)n2Cc1ccco1` stands “inactive”; under `CCn1nc(C(=O)O)c(=O)c2cc3c(cc21)OCO3`, “inactive”. Then `Nc1ncn([C@@H]2O[C@H](CO)[C@@H](O)[C@H]2O)c(=O)n1`, with “inactive”; and `CN(C)CCOC(=O)COc1ccc(Cl)cc1`, with “inactive”; and `CN(C)CC/C=C1\c2ccccc2COc2ccccc21`, with “inactive”. Take `c1ccc2c(c1)CCCC2C1=NCCN1` (stereo not given): the result was inactive.
